Screens deposited in PubChem by Columbia University Molecular Screening Center.
Sampled rows, rich in hits. Any-hit rate of the full collection: about 1%.
VCAM1 TNFa inh: reduces TNF alpha induced VCAM1 expression in HUVEC. HUVEC TNFa-induced VCAM-1 immunofluorescence, high-content imaging. inhibition, % at 2 µM. hit rate 0.48% among 95,000;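 active = inhibition above the batch mean plus 3 SD, with images confirmed as a hit by eye, cut at about 37% in these data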;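 also: 0% = TNF-stimulated DMSO wells and 100% = unstimulated control wells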
E-sel TNF inh: blocks E-selectin expression induced by TNF alpha. HUVEC TNFa-induced E-selectin immunofluorescence, high content. inhibition, % at 2 µM. hit rate 0.71% among 120,000. AID 1246;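 active = inhibition above the batch mean plus 3 SD, and confirmed as a hit on visual image review, cut at about 43% in these data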;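 also: 0% = TNF-stimulated DMSO wells and 100% = unstimulated control wells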
F-actin modifier: alters cytoskeleton assembly in HUVEC cells | AID 836 | hit rate 0.18% among 91,000 | inhibition, % at 2 µM | HUVEC TNFa F-actin phalloidin imaging, high content;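 active = inhibition above the batch mean plus 3 SD and confirmed as a hit by visual image inspection, cut at about 30% in these data, passing the limit was not always enough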
HUVEC tox TNFa: toxic to HUVEC cells under TNF alpha stimulation. HUVEC TNFalpha-stimulated, Hoechst cell count, imaging. cell count reduction, % at 2 µM. hit rate 0.17% among 93,000;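 active = cell count reduction exceeding the screen mean by over 5 SD, scaled to untreated wells per plate, cut at about 78% in these data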;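 also: cells counted after 24 h of TNF alpha exposure following the 1 h pretreatment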
* hit, by the source's call; / = no result shown.

SMILES	VCAM1 TNFa inh	E-sel TNF inh	F-actin modifier	HUVEC tox TNFa
COc1ccccc1-c1cn(S(=O)(=O)c2ccc(C)cc2)nc1N	91*	-9	-7	-19
Oc1ccc(N2CCN(c3ncnc4sc(-c5ccccc5)cc34)CC2)cc1	/	100*	/	/
O=C(CSc1nnc(CNc2ccc(F)cc2)o1)N1CCCc2ccccc21	/	63*	/	/
COc1ccc(C2C(C#N)=C(SCC(=O)Nc3ccc(C)cc3)NC3=C2C(=O)CC(C)(C)C3)cc1 (centres undefined)	-7	66*	6	-6
CCOC(=O)c1c(C)[nH]c(C(=O)OCCOc2ccccc2C)c1C	/	67*	/	/
CC(=O)N[C@@H](Cc1c[nH]c2ccccc12)C(=O)OCC(=O)Nc1ccc(S(=O)(=O)N(C)C)cc1	/	75*	/	/
CCOC(=O)c1c(NC(=O)COc2ncnc3ccccc23)sc(C)c1CC	/	-1	/	/
COC(=O)C(Cc1ccccc1)P(=O)(c1ccccc1)c1ccccc1 (centres undefined)	/	-8	/	/
CC(=O)c1c(C)[nH]c(C(=O)Nc2ccccc2N2CCOCC2)c1C	/	75*	/	/
COc1ccc(/C(C)=N/OCC(=O)N2CC3(C)CC2CC(C)(C)C3)cc1 (centres undefined)	/	94*	/	/
Cc1ccc(S(=O)(=O)Cc2ccc(C(=O)OCc3ccccc3)cc2)cc1	9	4	9	0
CCOC(=O)c1[nH]c(C)c(C(=O)c2ccc(C)cc2)c1C	48*	-16	18	33
COc1ccc(NC(=O)C(=O)NCCN2CCN(C(=O)c3cccs3)CC2)cc1	12	21	-4	-3
COc1ccc(CCNc2oc(-c3ccc(OC)c(OC)c3)nc2C#N)cc1	24	5	0	20
Clc1ccc(CSc2ncccn2)cc1	4	-6	-3	-4
CCOC(=O)CS(=O)(=O)c1nc(-c2ccccc2)cc(C(F)(F)F)n1	48	67*	-2	6
CCC(CC)C(=O)Nc1cc(C(=O)NCCc2ccccc2)ccc1Cl	20	13	-2	0
Cc1ccc(S(=O)(=O)N2CCCCC2)cc1NC(=O)COC(=O)c1ccc2c(c1)OCO2	/	-5	/	/
Nc1nc2c3ccccc3nc(Cc3ccccc3)n2n1	93*	-20	7	-17
Cc1cccc(NC(=O)CCSc2nc(C)cc(C)n2)c1	0	76*	-26	5
COc1c2c(nc3occc13)C(CC=C(C)C)(OC)C(O)CC2 (centres undefined)	6	4	12	-18
COC(=O)NC(=S)Nc1ccc(Oc2ccc(Cl)cc2Cl)c(Cl)c1	-16	-10	5	-16
CCCCCOc1ccccc1C(=O)NCCC(=O)O	12	-12	-7	14
Cc1ccc2[nH]c3c(c2c1)CCC3=O	50*	3	15	2
CCn1c(SCC(=O)Nc2ccc(C(=O)OC)cc2)nnc1-c1cccs1	55*	0	-1	-9
SMILES	VCAM1 TNFa inh	E-sel TNF inh	F-actin modifier	HUVEC tox TNFa
CCN1C(=O)C(CC(=O)Nc2ccc(OC)cc2)N(CCCN2CCN(c3ccc(OC)cc3)CC2)C1=S (centres undefined)	/	-16	/	/
COc1ccccc1N(C)S(=O)(=O)c1ccc(C(=O)NCC(C)C)cc1	74*	13	-26	28
CCOC(=O)C(C)S(=O)(=O)c1ccc(C(F)(F)F)cn1 (centres undefined)	14	5	8	10
Cc1cc2ccccc2c(=O)n1CC(=O)N1CCN(c2cccc(Cl)c2)CC1	/	-6	/	/
CC(C)Cn1cnc2c1c(=O)n(CC(=O)Nc1ccc3c(c1)OCO3)c(=O)n2Cc1ccccc1	-1	71*	-15	13
O=Cc1cc2ccccc2nc1SCc1ccc(Cl)c(Cl)c1	72*	6	-49	69
CCC(=O)NCc1nc2ccccc2n1Cc1ccccc1F	-3	65*	-39	-4
CCCS(=O)(=O)c1nnnn1-c1cccc(OC)c1	/	98*	/	/
O=C(CNc1ccc(C(F)(F)F)cc1[N+](=O)[O-])OCC(=O)c1ccccc1	19	17	-5	-43
O=S(=O)(NCCc1cn2ccccc2n1)c1ccc(F)c(C(F)(F)F)c1	17	/	-9	-13
COc1cnn(-c2ccccc2)c(=O)c1SCc1ccc(Cl)c(Cl)c1	6	2	16	-19
Cn1c(SCc2ccc(C#N)cc2)nnc1-c1cccc(Cl)c1	3	60*	3	-4
CCC(=O)Nc1ccc(C(=O)NCCCn2ccnc2)cc1	/	22	/	/
CCCCc1c(O)c2ccccc2[nH]c1=O	20	-4	21	-33
CCn1c(SCC(=O)N2CCN(c3cccc(Cl)c3)CC2)nc2ccccc2c1=O	96*	-31	-6	-1
COC(=O)c1ccc(S(=O)(=O)NCc2cccc(OC)c2)n1C	9	64*	41	-14
Cn1c(CCNC(=O)c2ccc(Cl)c(Cl)c2)nnc1SCc1ccc(Cl)c(Cl)c1	3	100*	-17	4
Nc1nonc1C(=O)N/N=C/c1ccc(-c2cccc(C(=O)O)c2)o1	/	-11	/	/
N#Cc1ccc(NC(=O)C2CC(c3ccc(F)cc3)=NO2)cc1 (centres undefined)	-6	93*	-43	4
Cn1nnnc1SCC(=O)Nc1cc(C(C)(C)C)nn1-c1ccccc1	12	/	-63	-4
Cc1cc(C)nc(NC(=O)c2cc([N+](=O)[O-])cc([N+](=O)[O-])c2)n1	/	-10	/	/
CCOC(=O)c1sc2nc(COC(=O)c3c(F)cccc3F)[nH]c(=O)c2c1C	/	13	/	/
CCOC(=O)C1CCN(C(=O)NS(=O)(=O)c2ccc(C)cc2)CC1	/	-6	/	/
CCOCC(=O)Nc1c(C(=O)OCC)oc2ccccc12	3	8	17	-19
Cc1ccn2c(NC(=O)c3ccco3)c(-c3ccccc3)nc2c1	97*	-12	16	-13
SMILES	VCAM1 TNFa inh	E-sel TNF inh	F-actin modifier	HUVEC tox TNFa
O=C(CN1CCCCCC1=O)OCc1ncc(-c2ccccc2)o1	90*	/	-34	70
CC(C)(C)SCCNC(=O)CN(c1ccc(F)c(Cl)c1)S(C)(=O)=O	6	34	9	9
Cc1ccc(CNC(=O)CCc2nc3ccccc3c(=O)[nH]2)cc1	/	62*	/	/
Cc1n[nH]c(C)c1CCc1nc2c3ccccc3nc(SCC(N)=O)n2n1	-4	/	-42	-20
NNC(=O)c1csc(-c2cccc(C(F)(F)F)c2)n1	/	-35	/	/
O=C1C2C3CC(C(Br)C3Br)C2C(=O)N1c1ccccn1 (centres undefined)	8	-9	-3	-9
CCOC(=O)c1c(NC(=O)CSc2nnc(C)c(=O)[nH]2)sc(C)c1C	/	65*	/	/
O=C(NCC1CCCO1)c1cccc(N2C(=O)C3C4C=CC(C4)C3C2=O)c1 (centres undefined)	-16	-4	22	/
O=C(NC1CC1)c1ccc(S(=O)(=O)NC2CCCCCC2)cc1	11	-14	30	-14
COc1cc(NC(=S)NC(C)=O)ccc1NC(=O)C(C)C	68	/	12	95*
